Results filed as inconclusive are left out. Activity calls are given as the source filed them. Rule for the calls: active = hit-call score of the fitted dose curve at least 0.9, where 1 is the maximum; inconclusive = response in the unintended direction; inactive = score below 0.9.
What was measured:
[1] = TOX21_p53_BLA_p2_viability: Viability Assessment in the Tox21 HCT-116 p53 Agonism Beta-lactamase Assay, Phase 2 (AID 2283591);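 note: compound exposure lasted 16 h at 37 °C; actives lower the ATP signal meaning cytotoxicity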
Summary of the method: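 HCT116 p53-bla cells, 4000/well, dosed after 5 h plating (217-fold dilution of DMSO stocks) and incubated 16 h at 37C. Viability taken as cellular ATP by CellTiter-Glo luminescence after 30 min RT; signal loss marks cytotoxicity.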

[2] = molecular target: Cellular tumor antigen p53 (Homo sapiens) (UniProt P04637); experiment: TOX21_p53_BLA_p2_ratio: Tox21 HCT-116 p53 Agonism Beta-lactamase Assay, Ratio, Phase 2 (AID 2283592)
Summary of the method: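 HCT116 p53-bla; 4000 cells/well; 5 h pre-incubation; cpd in DMSO, 217-fold dilution; 16 h 37C/5% CO2; CCF4-AM 2 h RT; Ex 405, Em 460/530 ratio; DMSO = baseline; positive fitting direction.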

[3] = TOX21_p53_BLA_p3_viability: Viability Assessment in the Tox21 HCT-116 p53 Agonism Beta-lactamase Assay, Phase 3 (AID 2283593);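 note: cells exposed to compound for 16 h before reading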
Summary of the method: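 HCT116 cells, 4000/well, dosed 5 h after plating by pin transfer (217-fold dilution from DMSO stock) and incubated 16 h at 37C, 5% CO2. Viability read as ATP luminescence with CellTiter-Glo after 30 min at room temperature.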

[4] = molecular target: Cellular tumor antigen p53 (Homo sapiens) (UniProt P04637); experiment: TOX21_p53_BLA_p5_ratio: Tox21 HCT-116 p53 Agonism Beta-lactamase Assay, Ratio, Phase 5 (AID 2283599)
Summary of the method: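 HCT-116 p53-bla cells (4000/well) plated 5 h, dosed with compound (217-fold DMSO dilution) for 16 h at 37 C; CCF4-AM substrate 2 h at room temperature. Activity is the 460/530 nm emission ratio (405 nm excitation), fitted in gain-of-signal direction versus DMSO.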

[5] = molecular target: Cellular tumor antigen p53 (Homo sapiens) (UniProt P04637); experiment: TOX21_p53_BLA_p4_ratio: Tox21 HCT-116 p53 Agonism Beta-lactamase Assay, Ratio, Phase 4 (AID 2283601)
Summary of the method: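 HCT-116 p53 beta-lactamase reporter cells (4000/well) preincubated 5 h, then compound (217-fold dilution of DMSO stock) for 16 h at 37C. CCF4-AM substrate added 2 h at room temperature; 460/530 nm emission ratio fitted upward versus DMSO.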

[6] = TOX21_p53_BLA_p5_viability: Viability Assessment in the Tox21 HCT-116 p53 Agonism Beta-lactamase Assay, Phase 5 (AID 2283600)
Summary of the method: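 4000 cells/well; 5 h pre-incubation; DMSO compounds pin-transferred, 217-fold dilution; 16 h, 37C/5% CO2; CCF4-AM 2 h RT; CellTiter-Glo 30 min RT; luminescence.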

[7] = molecular target: Cellular tumor antigen p53 (Homo sapiens) (UniProt P04637); experiment: TOX21_p53_BLA_p3_ratio: Tox21 HCT-116 p53 Agonism Beta-lactamase Assay, Ratio, Phase 3 (AID 2283596)
Summary of the method: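 HCT116 p53-bla cells (4000/well) given compound in DMSO (217-fold dilution) after 5 h, incubated 16 h at 37C. CCF4-AM substrate 2 h at room temperature; 460/530 nm emission ratio, gain fitted against DMSO.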

Measured: outcome

Chain of Cellular tumor antigen p53 (Homo sapiens) (P04637 whole entry, looked up): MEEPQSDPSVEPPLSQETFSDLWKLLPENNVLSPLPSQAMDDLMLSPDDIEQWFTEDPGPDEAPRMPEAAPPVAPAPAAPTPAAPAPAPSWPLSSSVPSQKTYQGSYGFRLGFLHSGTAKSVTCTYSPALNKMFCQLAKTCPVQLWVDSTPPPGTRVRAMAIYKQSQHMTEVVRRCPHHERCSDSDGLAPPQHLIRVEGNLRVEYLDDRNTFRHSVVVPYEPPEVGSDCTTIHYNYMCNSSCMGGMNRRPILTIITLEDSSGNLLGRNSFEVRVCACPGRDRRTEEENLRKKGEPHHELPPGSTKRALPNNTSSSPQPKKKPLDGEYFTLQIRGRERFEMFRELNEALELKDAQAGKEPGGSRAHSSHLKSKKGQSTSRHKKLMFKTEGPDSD

C=CC1=C(C(=O)O)N2C(=O)[C@@H](NC(=O)C(=NOCC(=O)O)c3csc(N)n3)[C@H]2SC1
not listed: [6] | [7]
inactive: all other assays above

CCC(=O)O[C@]1(C(=O)CCl)[C@@H](C)C[C@H]2[C@@H]3CCC4=CC(=O)C=C[C@]4(C)[C@@]3(F)[C@@H](O)C[C@@]21C
inactive: [1] | [2] | [3] | [5]

COc1cc(-c2ccc(=O)[nH]n2)ccc1OC(F)F
not listed: [4] | [7]
inactive: all other assays above

COC(=O)CC#N
inactive: [1] | [2] | [3] | [5]

CC(C)CCC[C@@H](C)[C@H]1CC[C@H]2[C@@H]3CC=C4C[C@@H](O)CC[C@]4(C)[C@H]3CC[C@]12C
not listed: [6] | [7]
inactive: all other assays above

C[C@@H]1C[C@H]2[C@@H]3CCC4=CC(=O)C=C[C@]4(C)[C@@]3(F)[C@@H](O)C[C@]2(C)[C@@]1(O)C(=O)COC(=O)c1cccc(S(=O)(=O)O)c1
inactive: [1] | [2] | [7]

C=CCCC=C
not listed: [4] | [7]
inactive: all other assays above

Reference: PubChem BioAssay (EPA / NIEHS)
